The values that follow come from PubChem BioAssay (Tox21).

Assay [1] can be described thus: qHTS assay for small molecules that induce genotoxicity in human embryonic kidney cells expressing luciferase-tagged ATAD5 (AID 651632). Note: nearly all actives have a fitted effect of over 15% in size. The procedure, abridged: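 Luminescent reporter readout, HEK293T ATAD5-luc line: 16 hr drug exposure (37C, 5% CO2) followed by Amplite, 30 min RT.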
The nature of assay [2]: qHTS assay for small molecule agonists of the p53 signaling pathway - cell viability (AID 651633; calls by dose curve; note: nearly all actives have a fitted effect of over 30% in size; note: potency is the fitted concentration of half-maximal effect). The procedure, abridged: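 Viability counter-read: CellTiter-Glo luminescence (30 min, room temperature) in the same p53RE-bla plates. These plates had been exposed to compounds for 16 h at 37 C.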
In general terms: qHTS replaces the single test concentration by a dilution series.

The nature of assay [3]: qHTS assay for small molecules that induce genotoxicity in human embryonic kidney cells expressing luciferase-tagged ATAD5 - cell viability (AID 651634; calls by dose curve; note: nearly all actives have a fitted effect of over 25% in size; note: potency is the fitted concentration of half-maximal effect). The procedure, abridged:
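Viability read: CellTiter-Fluor fluorescence, 30 min at 37C. Cells: HEK293T, luciferase-tagged ATAD5. Exposure: 15.5 hr, 37C, 5% CO2, compound or DMSO vehicle.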

Assay [4] can be described thus: qHTS assay for small molecule disruptors of the mitochondrial membrane potential - cell viability (AID 720634; calls by dose curve; note: nearly all actives have a fitted effect of over 20% in size; note: potency is the fitted concentration of half-maximal effect). In outline: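 HepG2, 1 hr compound, 37 C. ATP luminescence via CellTiter-Glo, 30 min RT, same well as m-MPI.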
Assay [5] is described as follows: qHTS assay for small molecule disruptors of the mitochondrial membrane potential (AID 720635). Note: potency is the fitted concentration of half-maximal effect. The procedure, abridged:
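Mitochondrial membrane potential tracked with Mito-MPS dye, red aggregates (ex 540/em 590 nm) against green monomers (ex 490/em 535 nm). Compound treatment 1 hr at 37C, dye 30 min in HepG2.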

A short description of assay [6]: qHTS assay to test for compound auto fluorescence at 590 nm (red) in HepG2 cells (AID 720674). In outline:
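Red autofluorescence (Ex/Em 540/590 nm, Rose Bengal sodium equivalents) was measured in HepG2 cells, 2,000 per well in MEM plus 10% FBS, plated overnight at 37 C. Readings were taken 1 hr after adding 23 nL compound or DMSO, at 37 C and 5% CO2.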

Assay [7] can be described thus: qHTS assay to test for compound auto fluorescence at 535 nm (green) in HepG2 cells (AID 720675).
Assay [8] in a line: qHTS assay to test for compound auto fluorescence at 460 nm (blue) in HEK293 cells (AID 720678). Note: potency is the fitted concentration of half-maximal effect. In outline:
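Measured: blue fluorescence (Ex 405/Em 460 nm) of compound-treated HEK293 cells, incubated overnight at 37C with 5% CO2 and scaled to triamterene equivalents.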

Assay [9] is described as follows: qHTS assay to test for compound auto fluorescence at 590 nm (red) in HEK293 cells (AID 720679). In outline: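 Using HEK293 cells at 2,000 per well, the screen added 23 nL of each compound after cell attachment and incubated overnight (37C, 5% CO2). The plate reader then captured red-label fluorescence, Ex/Em 540/590nm.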
The nature of assay [10]: qHTS assay for small molecule agonists of the p53 signaling pathway (AID 651631; calls by dose curve; note: potency is the fitted concentration of half-maximal effect; nearly all actives have a fitted effect of over 15% in size). The procedure, abridged:
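We treat p53RE-bla HCT-116 cells with compounds for 16 h at 37 °C, add LiveBLAzer B/G FRET substrate for 2 h at room temperature, and measure fluorescence intensity.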

Molecules are shown by their SMILES. Values joined by “and” are separate entries in the source; they are usually repeats but may differ in a detail not shown here. Equal values may be shown once. Results filed as inconclusive are left out. Active and inactive are the calls of the source. Unless noted, calls come from the whole dose curve; as a rule, active = well fitted curve in the direction sought with a large enough effect in the repeat runs; inconclusive = weak or mixed curves; inactive = no such curve, though single readings can be large; an effect the other way counts as inactive or inconclusive.
Tags give direction and shape of the fitted curve or compound fluorescence and quenching.

As for `CCCC(C)c1ccccc1O` (configuration not stated), the Potency entry in assay [1], in assay [2], in [3], in assay [4], in [6] and in assay [7] was “inactive” each time. Also, the Potency entry in assay [8] and in [9] was “inactive” each time. In addition, the Potency in assay [5] was 30.6 µM (active).

Regarding `CC[C@H]1O[C@]2(CC[C@@H]1C)C[C@@H]1C[C@@H](C/C=C(\C)C[C@@H](C)/C=C/C=C3\CO[C@@H]4[C@H](O)C(C)=C[C@@H](C(=O)O1)[C@]34O)O2`, the Potency entry in [1], in [6], in assay [7], in assay [8] and in assay [9] was “inactive” throughout. For the same compound, the Potency was 12.1 µM (active) in assay [2], 54 µM (active) in assay [3], 68 µM (active) in [4] and 21.5 µM (active) in [5].

On to `CC1=NC(C)OC1C` (configuration not stated), for which the Potency entry in assay [1], in [2], in [3], in assay [4], in assay [5] and in assay [6] was “inactive” throughout. In addition, the Potency result in assay [7], in assay [8] and in [9] was “inactive” in each case.

On to `CCCCCCCC/C=C\CCCCCCCCOCCO`, for which the Potency entry in assay [1], in assay [6], in [7], in [8] and in [9] was “inactive” throughout. Moreover, the Potency in assay [2] was 31.6 µM (active); in assay [3] it was 39.8 µM (active); in assay [4] it was 79.4 µM (active); in assay [5], 1.78 µM (active).

As for `Cc1cc(=O)oc2cc(N(C)C)ccc12`, the Potency in [10] was 48.6 µM (active); in [8], 39.8 µM [fluorescent] (active). For the same compound, the Potency result in assay [2], in assay [4], in [6], in assay [7] and in assay [9] was “inactive” in each case.

For `Oc1cccc(-c2c3nc(c(-c4cccc(O)c4)c4ccc([nH]4)c(-c4cccc(O)c4)c4nc(c(-c5cccc(O)c5)c5ccc2[nH]5)CC4)C=C3)c1`, the Potency result in assay [1], in assay [4], in [6], in assay [7], in assay [8] and in [9] was “inactive” in each case. In addition, the Potency in assay [2] was 9.44 µM (active); in assay [3], 13.3 µM (active) and 11.9 µM (active); in assay [5], 26.6 µM (active).

With `CCCCCCCCCCCC[N+](C)(C)CCCCCCCCCCCC`, the Potency result in assay [1], in [6], in [7], in assay [8] and in assay [9] was “inactive” each time. Besides, the Potency in [2] is 54.5 µM (active); in [3], 68.6 µM (active); in assay [4], 30.6 µM (active); in assay [5], 19.3 µM (active).

In the case of `O=C(NO)C1(NS(=O)(=O)c2ccc(Oc3ccc(F)cc3)cc2)CCOCC1`, the Potency result in assay [1], in assay [2], in assay [3], in assay [4], in assay [5] and in assay [6] was “inactive” each time. For the same compound, the Potency result in assay [7], in assay [8] and in assay [9] was “inactive” in each case.

Take `Cc1ccc(-n2nc(C(C)(C)C)cc2NC(=O)Nc2ccc(OCCN3CCOCC3)c3ccccc23)cc1`: the Potency entry in [1], in [2], in assay [3], in assay [4], in assay [6] and in [7] was “inactive” throughout. Moreover, the Potency result in assay [8] and in assay [9] was “inactive” throughout. Moreover, the Potency in assay [5] is 18.8 µM (active).

Consider `CCCCCCCCCCCCCC[P+](CCCC)(CCCC)CCCC` (tested in a mixture with another compound), for which the Potency entry in [1], in assay [6], in assay [7], in [8] and in assay [9] was “inactive” each time. The Potency was 27.5 µM (active) in assay [2], 48.9 µM (active) in assay [3], 61.5 µM (active) in [4] and 0.69 µM (active) in assay [5].

In the case of `[Cl][Bi]([Cl])([c]1ccccc1)([c]1ccccc1)[c]1ccccc1`, the Potency in assay [10] was 24.2 µM (active); in assay [2], 21.6 µM (active); in assay [5], 43 µM (active). The Potency entry in [6], in assay [7], in assay [8] and in assay [9] was “inactive” in each case.

As for `CCc1cc(SCc2sc(-c3ccc(C(F)(F)F)cc3)nc2CN2CCN(c3ccc(OC)cc3)CC2)ccc1OCC(=O)O`, the Potency result in [1], in assay [4], in assay [6], in [7], in assay [8] and in [9] was “inactive” each time. Further, the Potency was 9.69 µM (active) in [2], 48.6 µM (active) in [3] and 19.3 µM (active) in assay [5].

On to `CCCCCCCCOc1ccccc1C(=O)Nc1ccc(C(=O)OCC[N+](C)(CC)CC)cc1`, for which the Potency entry in assay [1], in [3], in assay [4], in assay [6], in assay [7] and in [8] was “inactive” in each case. The Potency result in assay [9] is “inactive”. Further, the Potency in [2] is 23.7 µM (active); in [5] it was 31.2 µM (active).

As to `CC(NN)c1ccccc1` (configuration not stated), the Potency result in assay [1], in [2], in [3], in assay [4], in assay [5] and in [6] was “inactive” each time. Also, the Potency result in assay [7], in assay [8] and in [9] was “inactive” throughout.

With `C[n+]1ccn(Cc2ccccc2)c1`, the Potency entry in assay [1], in [2], in [3], in [4], in [5] and in assay [6] was “inactive” in each case. The Potency entry in [7], in [8] and in [9] was “inactive” each time.

Turning to `CCCCCCCCS(=O)C(C)Cc1ccc2c(c1)OCO2` (configuration not stated), the Potency entry in assay [1], in assay [2], in assay [3], in assay [4], in assay [5] and in assay [6] was “inactive” in each case. Besides, the Potency entry in assay [7], in [8] and in assay [9] was “inactive” in each case.

`CCc1cc(Cc2cc(CC)cc(C(C)(C)C)c2O)c(O)c(C(C)(C)C)c1`: the Potency result in [1], in assay [4], in [6], in assay [7], in assay [8] and in assay [9] was “inactive” throughout. Besides, the Potency in assay [2] is 10.9 µM (active); in [3], 61.1 µM (active); in assay [5] it was 0.864 µM (active).

As to `COc1ccc(C(=O)/C(Br)=C\C(=O)O)cc1`, the Potency in assay [10] is 10.6 µM (active) and 21.7 µM (active). Besides, the Potency entry in [2], in assay [4], in assay [5], in [6], in [7] and in assay [8] was “inactive” throughout. Moreover, in assay [9], the Potency entry was “inactive”.

On to `O=C1CCCc2c1cc1ccc3cccc4ccc2c1c34`, for which the values for the Potency in assay [10] and in assay [5] were 55.1 µM (active) and 8.74 µM (active), respectively. In addition, the Potency entry in assay [2], in assay [3], in [6], in assay [7], in assay [8] and in [9] was “inactive” throughout.

For `OCc1c[nH]c2ccccc12`, the Potency result in assay [1], in assay [2], in [3], in [6], in [7] and in assay [8] was “inactive” throughout. Also, in assay [9], the Potency result is “inactive”. For the same compound, the Potency in [5] is 24.3 µM (active).

With `C1CCCC1`, the Potency entry in assay [1], in assay [2], in assay [3], in assay [4], in assay [5] and in [6] was “inactive” throughout. The Potency entry in [7], in assay [8] and in assay [9] was “inactive” each time.
